HCMV antiviral = inhibitors of human cytomegalovirus. activity change, negative = inhibition, % at 57.5 µM. HFF cells, HCMV-luciferase reporter, 72 h; hits give low values. AID 1259415. 410,000 tested, 4.5% active; in the data active means activity change below about -60%; inconclusive means no clear call, values can overlap the other calls; inactive means above about -39%; further: on the % scale 0 is the no-effect control and ±100 the full control effect
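Luciferase read-out from HCMV-luciferase-infected HFFs (MOI 1 PFU/cell) 72 h post infection at 37C; compounds added after 16 h cell attachment; activity normalized between buffer-only basal and Salinomycin (10uM) inhibitor controls.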
Sm TGR block = S. mansoni TGR enzyme inhibition. AID 485364. purified TGR, DTNB reduction, TNB absorbance 405 nm. 360,000 tested, 3% active. Potency, µM (series often up to 114 µM), without a hit: top-dose activity change, negative = inhibition, hits mostly inhibitors. Q962Y6; further: potency means the concentration at half of the fitted maximal effect; on the % scale 0 is the no-effect control and ±100 the full control effect; nearly all actives have a fitted effect of over 60% in size
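Kinetic colorimetric format: TGR-catalysed, NADPH-driven DTNB reduction monitored via TNB absorbance. Enzyme dispensed at 20 nM; compound exposure 15 min at room temperature before reaction start.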
Pf growth 48h = P. falciparum growth inhibition at 48 hours (one generation); Potency, µM (titrated, usually from 28.7 µM), for the others: top-dose activity change, negative = inhibition, most hits filed as inhibitors; AID 504832; 310,000 tested, 5.9% active; P. falciparum luciferase growth in erythrocytes, 48 h; further: potency means the concentration at half of the fitted maximal effect; on the % scale 0 is the no-effect control and ±100 the full control effect
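A one-generation exposure of luciferase-tagged malaria parasites in RPMI 1640/Albumax erythrocyte culture, 37 C and 5% CO2. Inhibition is inferred from decreased luminescence after adding detection reagent.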
HCV inh = HCV inhibition. 340,000 tested, 3.4% active. AID 651820. Potency, µM (top dose mostly 41.8 µM), inactives show at the top dose activity change, negative = inhibition, hits mostly inhibitors. Huh7.5.1 HCVcc-Cre infection, luciferase reporter, 44 h; further: potency means the concentration at half of the fitted maximal effect; on the % scale 0 is the no-effect control and ±100 the full control effect
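1,000 cells/well; 4 h culture; + compound; + HCVcc-Cre (~0.5 moi); 44 h; luciferase substrate, RT 15 min; read 15 sec.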
SARS PLpro yeast = blocks SARS-CoV papain-like protease in a yeast assay | AID 485353 | Potency, µM (doses to about 32.9 µM), without a hit: at the highest dose activity, positive = growth rescue, actives largely listed as activators | S. cerevisiae expressing SARS-CoV PLpro, growth rescue | 330,000 tested, 0.19% active; calls by dose curve; further: potency means the concentration at half of the fitted maximal effect; 0% is about no effect; nearly all actives have a fitted effect of over 55% in size
Pf growth 96h = P. falciparum growth inhibition at 96 hours; P. falciparum luciferase reporter growth, 96 h; Potency, µM (doses to about 28.7 µM), without a hit: top-dose activity change, negative = inhibition, actives largely listed as inhibitors; 320,000 tested, 6.9% active; further: potency means the concentration at half of the fitted maximal effect; on the % scale 0 is the no-effect control and ±100 the full control effect
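Cell-based qHTS: luciferase-tagged P. falciparum in erythrocytes (2% hematocrit, 0.05% parasitemia final) incubated with compounds for 96 hours, 37 C, 5% CO2; luciferase detection reagent then added and luminescence measured.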
The depositor's hits bear a star; ? = inconclusive; nt = no result shown; [ ] = dose if it differs, or a comment. Compounds with a hit are over-represented: about 15% of the library has one in this group of screens. Unless noted, the call rests on the fitted dose curve; in most records, active means well fitted curve in the direction sought with a large enough effect; inconclusive means small, poorly fitted or top-dose-only effect, or another doubt; inactive means no such curve, though single readings can be large; an effect the other way counts as inactive or inconclusive.

SMILES	HCMV antiviral	Sm TGR block	Pf growth 48h	HCV inh	SARS PLpro yeast	Pf growth 96h
CCCc1nc2oc3c(NCCOCCO)ncnc3c2c2c1COC(C)(C)C2	-102*	7%	-1%	-13%	6%	3.7µM*
COc1cc(C(=O)NN=Cc2ccc(N(C)C)cc2)cc(OC)c1OC	-66*	nt	nt	nt	nt	nt
COCCCn1c(=N)c(C(=O)NCc2ccco2)cc2c(=O)n3cccc(C)c3nc21	-6	-3%	nt	nt	nt	nt
CC1=C(C)CC(C(=O)NCCCN2CCCC2=O)C(C(=O)O)C1 (centres undefined)	67	-16%	?	13%	-7%	?
O=C(CCSCc1ccccc1Cl)N1CCN(c2ccc(F)cc2)CC1	-64*	10%	nt	nt	nt	nt
CC1CCN(S(=O)(=O)c2ccc(Oc3ccc([N+](=O)[O-])cc3)cc2)CC1	-77*	-19%	3%	?	-6%	22%
Cc1c(CCNC(=O)C(C)(C)C)sc2nc(-c3ccc(F)cc3)nn12	-91*	7%	nt	nt	nt	nt
Cc1occc1C(=O)N=Nc1c(O)[nH]c2ccc(Br)cc12	nt	2%	139%	4%	-25%	4.1µM*
COc1ccccc1NC(=O)c1ccccc1C(=O)O	-30	6%[57.1 µM]	34%	-3%	1%	?
CCOc1ccc(NC(=O)CN2C(=O)COc3ccc(S(=O)(=O)N4CCCCC4)cc32)cc1	-14	10%	?	?	-1%	0%
Cc1ccc(C(C(=O)NCC2CCCO2)N(C(=O)c2snc(C(N)=O)c2N)c2ccc3c(c2)OCCO3)cc1 (centres undefined)	-5	5%	10µM*	?	0%	-4%
Cc1ccc([N+](=O)[O-])cc1	-31	10%	45%	7%	0%	44%
O=C(Nc1nc2nc(-c3ccccc3)cc(-c3ccccc3)n2n1)c1ccco1	-20	1%	2.9µM*	?	0%	nt
Cc1nn(C)c2c1c(-c1ccccc1)cc(=O)n2CC(=O)NC(C)c1ccccc1 (centres undefined)	3	4%	nt	nt	nt	nt
CCCNC(=O)c1cc(C2CCCN(C(=O)c3ccc(NC(C)=O)cc3)C2)on1 (centres undefined)	-31	nt	nt	nt	nt	nt
COc1ccc(-c2[nH]ncc2CN(C)Cc2nonc2C)c(OC)c1	20	4%	9%	1%	-1%	10µM*
CC1CCN(S(=O)(=O)c2ccc3c(ccc(=O)n3CC(=O)Nc3ccc(C(C)C)cc3)c2)CC1	20	4%	nt	nt	nt	nt
CCn1c(C(=O)N2CCCC(C(=O)N3CCN(c4ccccc4)CC3)C2)cc2sccc21 (centres undefined)	-22	-8%	nt	nt	nt	nt
CCCCCCCCCCCCCCCC(=O)OC[C@H](O)[C@H]1OC[C@@H](O)[C@@H]1O	nt	nt	-11%	nt	nt	-26%
COc1ccc(Br)cc1CN(C)CC(O)COc1ccc(Br)cc1 (centres undefined)	?	1%	?	?	-3%	?
COc1ccc(N2CSC3=C(C#N)C(c4cccc(OC)c4OC)CC(=O)N3C2)cc1 (centres undefined)	78	22µM*	nt	-3%	0%	?
COC(=O)C(CC(C)C)N(Cc1cc(OC)cc(OC)c1)S(=O)(=O)c1ccccc1Br (centres undefined)	-19	nt	nt	?	-26%	nt
O=[N+]([O-])c1ccc2c(c1)nnn2-c1ccccc1	16	-4%	47%	-6%	-5%	?
COc1ccc(C(=O)C(=O)N2CCN(c3ccccc3F)CC2)cc1	-68*	nt	nt	nt	nt	nt
CCOC(=O)COc1cc(=O)n(CC)c2ccccc12	0	5%	17%	?	-1%	8.3µM*
SMILES	HCMV antiviral	Sm TGR block	Pf growth 48h	HCV inh	SARS PLpro yeast	Pf growth 96h
O=C1S/C(=C\C=C\c2ccco2)C(=O)N1c1ccccc1	-34	45µM*	26%	2%	-19%	109%
CCCN1C=CC(=C2C(=O)c3ccccc3C2=O)C=C1	-98*	3%	-94%	-6%	-30%	6%
Cc1cc(Oc2ccccc2)nc2ccc(O)cc12	nt	0%	-24%	nt	-6%	nt
COCCCn1c(=NC(=O)c2ccccc2)c(C#N)cc2c(=O)n3cccc(C)c3nc21	18	-30%	2.9µM*	?	-1%	?
O=C(c1ccc(CS(=O)(=O)c2ccc(Br)cc2)o1)N1CCN(c2ncccn2)CC1	17	50µM*	nt	-8%	-5%	1.9µM*
COc1cccc(CNc2ccc(F)c(Cl)c2)c1OC	?	-26%	nt	0%	-2%	10µM*
Cc1ccc(C(=O)Nc2cc(Cl)ccc2N2CCCCC2)s1	-21	8%	nt	?	-14%	?
Cc1ccc(N2CCN(C(=O)CCS(=O)(=O)c3cc4c(cc3Cl)NC(=O)CO4)CC2)c(C)c1	-25	-9%	nt	nt	nt	nt
Cc1ccc(-c2nn(-c3ccccc3)cc2C(=O)NCC(c2cccs2)N2CCOCC2)cc1 (centres undefined)	-2	-5%	?	?	-11%	?
O=C(OCC(=O)N1CCN(c2ccccc2)CC1)c1ccc2ccccc2n1	52	45µM*	-19%	-1%	6%	4%
COC(=O)c1sc2nc(SCc3cccc(Cl)c3)n(N)c(=O)c2c1C	-24	-1%	0%	?	?	9.3µM*
N#CC1=C(c2ccccc2)/C(=C/c2ccccc2)OC1=O	-106*	-22%	5%	?	-49%	nt
O=C(CN1CCN(C(=O)c2ccc(-c3nc4ccccc4s3)o2)CC1)Nc1ccccc1Cl	27	-14%	?	11µM*	0%	?
COc1ccc(NC(=S)Nc2ccc3snnc3c2)cc1	-9	16µM*	0%	?	-1%	18%
C=CCOc1ccccc1CN1CCC(Oc2ccc(C(=O)N3CCCCC3)cc2)CC1	-12	0%	37%	nt	-1%	10µM*
O=C(COc1ccc(Cl)cc1)NCc1nnc(SCC(=O)Nc2ccccc2F)o1	13	-1%	-6%	5%	-1%	53%
CCCc1cc(=O)oc2cc(C)c3c(-c4ccccc4)coc3c12	-19	16%	nt	nt	nt	nt
CCOc1ccc(NC(=O)c2ccc(-c3csc(C)n3)cc2)cc1	16	-3%	-1%	?	1%	-1%
CC(C)c1ccccc1NC(=S)NC(C)c1ccccc1 (centres undefined)	-87*	0%	?	-16%	?	?

High-throughput results from PubChem.
